From PubChem BioAssay (NCI) come the findings set out here.

This is part of a sample that, as a whole, favours compounds with a hit. Of some 83,000 tested, about 20% had one in any assay.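 The endpoint reported here, percent growth, reads 100 for growth as untreated, 0 for no net growth and -100 for all cells dead.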 A number with no mark means an inactive call. Activity calls are given as the source filed them.

This assay deals with EKVX NSCLC. Description: NCI-60 one-dose screen, 48 h (100 = growth as untreated, 0 = no growth, -100 = all killed). The settings on record: 10 µM unless noted. The protocol: Growth inhibition of the EKVX human Non-Small Cell Lung tumor cell line is measured as a screen for anti-cancer activity. Cells are grown in 96 well plates and exposed to the test compound for 48 hours. Compounds are tested at a single concentration, which is 10^-5 M for most compounds. The reported endpoint is percent growth (GI% or GIPRCNT), where numbers from 0 - 100% represent growth inhibition, and numbers from -100% - 0 represent cell death. For example, a value of 40 represents 60% growth inhibition. A value of 0 means no net growth occurred over the course of the experiment. A value of -40 indicates 40% of cells at the beginning of the experiment died by the end of the experiment. A value of -100 means all cells are dead at the end of the experiment.
NCI-60 Human Tumor Cell Lines Screen was performed using the standard one-dose NCI protocol, which is described in more detail at https://dtp.cancer.gov/discovery_development/nci-60/default.htm.
Compounds with GIPRCNT values below 10 were considered active. Activity score was based on GIPRCNT using the following formula: […]
Score is 0 for GIPRCNT values of 100 or above, 50 for GIPRCNT values of 0, and 100 for GIPRCNT values of -100.
Consider `C[C@H]1CN(C(=O)c2ccc3c(NNC(=O)c4ccncn4)nc4cc(F)c(F)cc4n23)CCN1`, for which the growth was 15.7%.

Regarding `Cc1ccccc1[C@H]1C(C(=O)c2ccc(Cl)cc2)C2(N[C@@H]1c1ccccc1)C(=O)Nc1ccc(Cl)cc12` (stereo not given in full), the growth is -20.6% (active).

As for `CCCCSc1nc(NCCc2c[nH]c3ccccc23)c(C#N)c(-c2ccc(OC)cc2)n1`, the growth is 40.1%.

As to `COc1ccc(C(=O)Nc2n[nH]c(Nc3ccccc3)c2C#N)cc1`, the growth was 90.1%.

With `CSc1ccc(NC(=O)c2ccc3nn(/C(C#N)=C/c4ccccn4)nc3c2)cc1`, the growth is -99% (active).

For the compound `COc1cc(/C=C2\C(=N)N=C(SCc3nc4ccccc4[nH]3)NC2=O)ccc1O`, the growth was 101%.

Regarding `Cc1ccc([C@H]2C(C(=O)c3ccc(Cl)cc3)C3(N[C@@H]2c2ccccc2)C(=O)Nc2ccccc23)cc1` (stereo not given in full), the growth is 29.6%.

`COC(=O)/C=C/c1cccc2c1C(=O)NC(C)(c1cc3cc4ccccc4cc3oc1=O)N2` (stereo not given): the growth was 67.5%.

Take `O=C1CCCc2cc(OCC(=O)N3CCCCC3)ccc2N1`: the growth is 104%.

`CC1=C(C(=O)OC(C)C)C(c2cccc(O)c2)NC(=S)N1` (stereo not given): the growth was 99.6%.

With `Cc1ccc(C(=O)CSc2nc3ccc(C)cc3c(=O)n2-c2ccc(F)cc2)cc1`, the growth is 62.8%.

As for `COc1ccc(-c2nnc3ccc(N/N=C/c4ccc(O)cc4)nn23)cc1`, the growth was 37.8%.

For the compound `CC(/C=C1\SC(=S)N(CCCC(=O)NC(CC(C)C)C(=O)O)C1=O)=C\c1ccccc1` (stereo not given), the growth was 101%.

Take `CC(=O)Nc1cccc(Nc2nccc(N[C@@H](C)c3ccccc3)n2)c1`: the growth was 16.6%.

In the case of `CC(=O)Oc1ccccc1C(=O)[Se]C(=NC1CCCCC1)NC1CCCCC1`, the growth was -97.6% (active).

Turning to `COc1ccc(C(=O)/C=C/c2ccc(Oc3nc(Nc4ccc(F)cc4)nc(N(C)C)n3)c(OC)c2)cc1`, the growth was 75.6%.

For `NS(=O)(=O)c1ccc(-n2cc(-c3cccc(NC(=O)c4cc(C(F)(F)F)cc(C(F)(F)F)c4)c3)nn2)cc1`, the growth was 63.8%.

In the case of `CC12CC[C@@H]3[C@]4(C)COC(c5cn[nH]c5-c5cccc(Br)c5)O[C@@H]4CC[C@@]3(C)[C@@H]1CC(C1=CCOC1=O)O2` (stereo not given in full), the growth was 28.2%.

Take `C/C(=N\N=C\c1cc([N+](=O)[O-])ccc1Cl)c1ccc2c(c1)Nc1ccccc1S2`: the growth was 48.5%.

In the case of `Cc1cc(C)cc(NC(=O)Cn2cc(COn3nnc4ccccc43)nn2)c1`, the growth is 102%.

For `CN(C)CCn1c2ccccc2c2nc3cc4ccccc4cc3nc21`, the growth is 36.8%.

Regarding `Cc1ccc(C2CC(c3ccc(S(=O)(=O)NCCNc4nc(Nc5ccc(F)cc5)nc(N(C)C)n4)cc3)=Nc3c(N)nc(N)nc3N2)cc1` (stereo not given), the growth was 62.7%.

For `COc1cc2c(c(OC)c1OC)C(=O)CC(c1cccc(NC(=O)c3cc(NC(=O)[C@@H](N)CO)ccc3C)c1)O2` (stereo not given in full), the growth is 108%.

For the compound `O=C(O)c1ccc(-c2ccc(/C=N/NC(=O)c3[nH]c4ccc(Br)cc4c3-c3ccccc3)o2)cc1`, the growth is 22.3%.

`Cc1ncsc1-c1ccc(CNC(=O)[C@@H]2C[C@@H](O)CN2C(=O)[C@@H](NC(=O)C2(F)CC2)C(C)(C)C)c(OCCOCCOCCOCCOc2nc(Nc3cc(S(C)(=O)=O)ccc3N[C@@H](c3cccc4c3OC(F)(F)O4)c3ncccc3Cl)nc(N3CCNCC3)n2)c1`: the growth is 80.8%.

For `N#Cc1c(-c2cccc(O)c2O)cc(-c2ccc3ccccc3c2)[nH]c1=O`, the growth is 74.5%.

For `CCN1C(=O)N(CC)C2NNC(Sc3c(C(=O)O)c4ccccc4n(C4CCCC4)c3=O)=NC21` (stereo not given), the growth is 45.7%.

On to `N#Cc1c(-c2ccc(Cl)cc2)nc2n[nH]c(-c3ccc(Cl)cc3)c2c1-c1cccs1`, for which the growth was 30.3%.

With `CCCCn1c(O)c(N=Nc2nc(-c3cc4ccccc4oc3=O)cs2)c2cc(Br)ccc21`, the growth was 97.1%.

For `CN(C)c1nc(NCCNS(=O)(=O)c2ccc(C(=O)/C=C/c3ccc(F)cc3)cc2)nc(Nc2ccc(F)cc2)n1`, the growth was -49% (active).

Turning to `C#C[C@]1(O)CC[C@H]2[C@@H]3CC=C4c5sc(-c6ccc([N+](=O)[O-])cc6)nc5CC[C@]4(C)[C@H]3CC[C@@]21C`, the growth was -61.6% (active).

`COc1ccc(NC(=O)Nc2ccc(OCc3ccc(F)cc3)cc2)cc1`: the growth is 74.2%.

As for `CC12CC[C@@H]3[C@]4(C)COC(c5cn[nH]c5-c5ccc(Cl)cc5)O[C@@H]4CC[C@@]3(C)[C@@H]1CC(C1=CCOC1=O)O2` (stereo not given in full), the growth was 36.1%.

Turning to `O=c1oc2ccccc2cc1-c1csc(N2N=C(c3ccccc3)CC2c2ccc(N3CCOCC3)cc2)n1` (stereo not given), the growth was 96.1%.

`Brc1ccc(-c2n(Cc3ccc4ccccc4c3)c(-c3ccccc3)c(-c3ccccc3)[n+]2Cc2ccc3ccccc3c2)cc1`: the growth was -86.7% (active).

As to `O=C(NNc1nc2cc(F)ccc2n2c(CN3CCCCC3)ccc12)c1cnccn1`, the growth is -78.2% (active).

On to `O=C1NC(=O)c2c1c1c3cc(Br)ccc3[nH]c1c1oc3ccc(F)cc3c21`, for which the growth was 20.7%.

Turning to `Cc1ccc2c(N)c(C(=O)Nc3ccc(OC(F)(F)F)cc3)sc2n1`, the growth is 26.9%.

Turning to `COc1cc(C2CC(c3cc(OC)c(OC)c(OC)c3)=NN2C(C)=O)ccc1OCc1ccccc1` (stereo not given), the growth was 32.6%.

As to `Nc1nnc(-c2c[nH]c3ncc(Br)cc23)c(-c2c[nH]c3ccc(F)cc23)n1`, the growth is 41.5%.
